The supplement of paper PMC10849652
About 8,800 targets were measured; listed, in parts, are those with a hit and a random draw of the rest. About 0.5% of all pairs of compound and target were hits.

How the values were obtained:
Assay in all cases: log2 fold change, soluble protein after heating vs DMSO (PISA); higher = thermal stabilisation; K562 lysate, 10 uM; active = over 0.2 and 3.5 SD of the protein, either way, in both replicates (recomputed)
[1] = compound: C1=CC=C(C=C1)[C@H](COC2=CC3=C(C=C2)NC(=O)N3)NC(=O)C4=CC=CN(C4=O)CC5=CC(=C(C=C5)F)F
Method in brief: (§1)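 Thermal stability, expressed as log-two fold change relative to solvent controls, is given from duplicates. Crude K562 extract in PBS pH 7.4 with 1 mM MgCl2, at 1 mg/mL protein, was treated with 10 μM compound for 30 min and heated in aliquots for 3 min across 48°C-58°C. After pooling, adjustment to 0.5% NP-40 at 4°C and centrifugation at 21,000xg for 90 min, supernatant protein was measured by TMTpro 16plex LC-MS/MS with channel sums equalised.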

[2] = compound: CC1=C(SC2=C1C(=N[C@H](C3=NN=C(N32)C)CC(=O)N)C4=CC=C(C=C4)Cl)C
Method in brief: as §1

[3] = compound: CC1=C2C(=CC=C1)N=C(N(C2=O)C3=CC=CC=C3C)CN4C=NC5=C(N=CN=C54)N
Method in brief: as §1

[4] = compound: Cc1sc2c(c1C)C(c1ccc(Cl)cc1)=N[C@@H](CC(=O)OC(C)(C)C)c1nnc(C)n1-2
Method in brief: as §1

[5] = compound: c1ccc([C@@H]2C[C@H]2NC2CCNCC2)cc1
Method in brief: as §1

Measured: log2 fold change

RPS26P11 (UniProt Q5JNZ5)
inactive: [1] -0.001 | [2] 0.031 | [3] 0.05 | [4] -0.033
active: [5] -0.31

RAP1B (UniProt P61224)
inactive: [1] 0.006 | [2] -0.023 | [3] 0.032 | [4] 0.055 | [5] 0.02

RAB5IF isoform 5 (UniProt Q9BUV8)
inactive: [1] 0.01 | [2] -0.096 | [3] 0.019 | [4] -0.085 | [5] 0.364

RBBP8 isoform 2 (UniProt Q99708)
inactive: [1] -0.031 | [2] -0.133 | [3] 0.093 | [4] 0.046 | [5] -0.014

RFC5 (UniProt P40937)
inactive: [1] -0.024 | [2] 0.018 | [3] 0.041 | [4] 0.034 | [5] 0.027

QRSL1 (UniProt Q9H0R6)
inactive: [1] -0.005 | [2] -0.056 | [3] -0.101 | [4] 0.041 | [5] 0.094

RMC1 (UniProt Q96DM3)
inactive: [1] -0.013 | [2] 0.018 | [3] -0.052 | [4] 0.05 | [5] 0.007

RBSN (UniProt Q9H1K0)
inactive: [1] 0.031 | [2] 0.076 | [3] 0.087 | [4] 0.117 | [5] -0.019

RALGAPA1 isoform 6 (UniProt Q6GYQ0)
inactive: [1] -0.041 | [2] -0.072 | [3] 0.006 | [4] -0.063 | [5] -0.178

RBM8A (UniProt Q9Y5S9)
inactive: [1] 0.066 | [2] 0.01 | [3] -0.061 | [4] 0.084 | [5] 0.171

SEC16A isoform 3 (UniProt O15027)
inactive: [4] -0.006

RBMX (UniProt P38159)
inactive: [1] 0.089 | [2] -0.01 | [3] -0.004 | [4] -0.015 | [5] -0.072

QSER1, A0A3B3IRW6
inactive: [3] 0.047 | [4] -0.027

RETREG2 (UniProt Q8NC44)
Sequence of UniProt Q8NC44 (Q8NC44 whole entry, looked up): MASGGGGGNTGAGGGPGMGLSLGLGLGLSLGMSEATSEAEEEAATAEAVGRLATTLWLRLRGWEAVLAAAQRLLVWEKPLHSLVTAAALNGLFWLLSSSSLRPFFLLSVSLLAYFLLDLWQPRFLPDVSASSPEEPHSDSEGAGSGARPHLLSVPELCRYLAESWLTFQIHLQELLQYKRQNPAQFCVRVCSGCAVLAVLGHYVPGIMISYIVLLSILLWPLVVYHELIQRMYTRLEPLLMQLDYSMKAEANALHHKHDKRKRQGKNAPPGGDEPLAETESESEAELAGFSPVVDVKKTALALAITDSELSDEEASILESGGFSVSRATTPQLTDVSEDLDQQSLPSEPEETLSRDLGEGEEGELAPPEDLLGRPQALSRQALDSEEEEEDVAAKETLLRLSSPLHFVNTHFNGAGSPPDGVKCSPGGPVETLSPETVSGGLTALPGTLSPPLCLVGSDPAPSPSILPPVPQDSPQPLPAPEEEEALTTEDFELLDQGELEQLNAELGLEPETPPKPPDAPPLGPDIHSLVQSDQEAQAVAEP
inactive: [1] -0.095 | [2] 0.016 | [3] 0.084 | [5] 0.004

RBM42 (UniProt Q9BTD8)
Sequence of UniProt Q9BTD8 (Q9BTD8 whole entry, looked up): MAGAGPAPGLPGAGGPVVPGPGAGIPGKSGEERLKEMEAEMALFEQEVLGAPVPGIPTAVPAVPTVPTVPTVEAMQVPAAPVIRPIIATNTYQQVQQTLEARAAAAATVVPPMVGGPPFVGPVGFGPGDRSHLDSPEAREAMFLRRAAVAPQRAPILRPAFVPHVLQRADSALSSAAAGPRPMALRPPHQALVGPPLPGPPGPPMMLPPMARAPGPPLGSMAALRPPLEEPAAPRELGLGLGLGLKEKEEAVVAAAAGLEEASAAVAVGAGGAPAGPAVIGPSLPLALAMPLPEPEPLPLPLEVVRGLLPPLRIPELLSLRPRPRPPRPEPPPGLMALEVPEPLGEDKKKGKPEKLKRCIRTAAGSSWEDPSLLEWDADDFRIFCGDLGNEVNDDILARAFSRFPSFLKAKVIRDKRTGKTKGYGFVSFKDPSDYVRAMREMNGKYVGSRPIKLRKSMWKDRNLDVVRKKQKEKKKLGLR
inactive: [1] -0.014 | [2] -0.003 | [3] 0.107 | [4] 0.103 | [5] -0.006

RUFY2 isoform 1 (UniProt Q8WXA3)
Sequence of UniProt Q8WXA3 (Q8WXA3 whole entry, looked up): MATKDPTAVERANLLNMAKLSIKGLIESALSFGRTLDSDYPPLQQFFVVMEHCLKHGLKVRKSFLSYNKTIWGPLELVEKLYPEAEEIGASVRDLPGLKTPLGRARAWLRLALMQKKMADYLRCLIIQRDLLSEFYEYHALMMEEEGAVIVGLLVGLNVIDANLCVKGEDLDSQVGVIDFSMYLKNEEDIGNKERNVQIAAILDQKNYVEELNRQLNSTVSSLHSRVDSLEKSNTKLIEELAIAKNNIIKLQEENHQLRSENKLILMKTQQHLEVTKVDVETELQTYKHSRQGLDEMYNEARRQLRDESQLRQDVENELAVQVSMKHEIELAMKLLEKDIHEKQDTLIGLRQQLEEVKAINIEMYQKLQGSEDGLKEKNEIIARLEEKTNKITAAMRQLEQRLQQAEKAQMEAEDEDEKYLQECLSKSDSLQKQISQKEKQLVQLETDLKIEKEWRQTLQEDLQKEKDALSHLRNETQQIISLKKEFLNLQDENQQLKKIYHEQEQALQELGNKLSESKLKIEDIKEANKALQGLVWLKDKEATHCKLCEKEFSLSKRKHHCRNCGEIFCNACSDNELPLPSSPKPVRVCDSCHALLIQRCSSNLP
inactive: [1] -0.28 | [2] -0.106 | [3] -0.087 | [5] -0.111

RNF168 (UniProt Q8IYW5)
inactive: [1] -0.008 | [2] -0.052 | [3] 0.017 | [4] 0.061 | [5] -0.068

RHBDD1 (UniProt Q8TEB9)
inactive: [1] -0.032 | [2] 0.058 | [3] -0.117 | [5] 0.039

RPS6KA5 (UniProt O75582)
inactive: [3] -0.084 | [4] -0.024 | [5] -0.017

RDH11 (UniProt Q8TC12)
inactive: [3] 0.064 | [4] 0.069 | [5] -0.085

RAB6D (UniProt Q53S08)
Sequence of UniProt Q53S08 (Q53S08 whole entry, looked up): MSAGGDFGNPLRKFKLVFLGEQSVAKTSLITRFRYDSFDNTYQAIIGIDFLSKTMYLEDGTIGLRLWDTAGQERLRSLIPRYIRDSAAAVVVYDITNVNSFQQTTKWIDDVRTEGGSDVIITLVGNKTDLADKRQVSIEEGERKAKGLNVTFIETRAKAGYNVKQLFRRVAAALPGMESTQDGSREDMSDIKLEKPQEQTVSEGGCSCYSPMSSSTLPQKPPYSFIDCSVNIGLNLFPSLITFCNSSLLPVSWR
inactive: [1] -0.045 | [2] 0.01 | [3] 0.034 | [4] -0.003 | [5] -0.045

RMI2 (UniProt Q96E14)
inactive: [3] -0.18 | [4] 0.079

RNASEH1 (UniProt O60930)
inactive: [5] 0.11

RXRB isoform 3 (UniProt P28702)
inactive: [1] -0.214 | [2] -0.018 | [3] -0.151 | [4] -0.057 | [5] 0.06

RBM45 (UniProt Q8IUH3)
inactive: [5] -0.026

SATB2 (UniProt Q9UPW6)
Sequence of UniProt Q9UPW6 (Q9UPW6 whole entry, looked up): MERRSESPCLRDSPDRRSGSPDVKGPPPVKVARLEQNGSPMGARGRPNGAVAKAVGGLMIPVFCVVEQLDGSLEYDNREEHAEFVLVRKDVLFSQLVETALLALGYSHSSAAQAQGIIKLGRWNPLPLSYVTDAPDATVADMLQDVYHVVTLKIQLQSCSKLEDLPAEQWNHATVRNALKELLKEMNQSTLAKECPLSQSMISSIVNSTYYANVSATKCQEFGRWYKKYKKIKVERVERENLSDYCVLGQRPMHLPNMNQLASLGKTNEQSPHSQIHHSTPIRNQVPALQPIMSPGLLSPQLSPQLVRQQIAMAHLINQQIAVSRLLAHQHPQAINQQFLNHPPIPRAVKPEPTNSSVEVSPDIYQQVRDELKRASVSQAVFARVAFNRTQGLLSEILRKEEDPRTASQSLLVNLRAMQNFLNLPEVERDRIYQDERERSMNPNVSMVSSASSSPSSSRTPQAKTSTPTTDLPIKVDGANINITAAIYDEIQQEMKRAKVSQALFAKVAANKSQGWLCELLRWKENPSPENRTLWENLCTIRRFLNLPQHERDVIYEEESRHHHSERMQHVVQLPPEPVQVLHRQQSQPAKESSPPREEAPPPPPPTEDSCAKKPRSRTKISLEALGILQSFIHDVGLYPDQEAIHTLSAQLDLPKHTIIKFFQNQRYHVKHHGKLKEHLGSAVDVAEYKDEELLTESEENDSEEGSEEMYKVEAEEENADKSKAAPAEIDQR
inactive: [3] -0.019 | [4] 0.021 | [5] -0.045

RNF2 (UniProt Q99496)
inactive: [3] 0.03 | [4] -0.091 | [5] 0.343

RAD54L (UniProt Q92698)
active: [5] -1.06
inactive: [1] -0.013 | [2] -0.031 | [4] -0.299

RYR1 (UniProt P21817)
inactive: [1] -0.011 | [2] -0.028 | [4] -0.093 | [5] -0.055

RNF24 isoform 2 (UniProt Q9Y225)
inactive: [1] -0.219 | [2] 0.037 | [5] -0.115

SERAC1 (UniProt Q96JX3)
inactive: [1] -0.122 | [2] 0.145 | [4] 0.11 | [5] 0.065

RPS29 (UniProt P62273)
inactive: [1] 0.047 | [2] -0.055 | [3] -0.071 | [4] 0.328 | [5] 0.398

RAD54L2 (UniProt Q9Y4B4)
inactive: [1] 0.139 | [2] 0.144 | [3] 0.029 | [4] -0.131 | [5] 0.147

RRM1 (UniProt P23921)
inactive: [1] 0.014 | [2] 0.028 | [3] 0.042 | [4] 0.028 | [5] 0.004

RNF17 (UniProt Q9BXT8)
Sequence of UniProt Q9BXT8 (Q9BXT8 whole entry, looked up): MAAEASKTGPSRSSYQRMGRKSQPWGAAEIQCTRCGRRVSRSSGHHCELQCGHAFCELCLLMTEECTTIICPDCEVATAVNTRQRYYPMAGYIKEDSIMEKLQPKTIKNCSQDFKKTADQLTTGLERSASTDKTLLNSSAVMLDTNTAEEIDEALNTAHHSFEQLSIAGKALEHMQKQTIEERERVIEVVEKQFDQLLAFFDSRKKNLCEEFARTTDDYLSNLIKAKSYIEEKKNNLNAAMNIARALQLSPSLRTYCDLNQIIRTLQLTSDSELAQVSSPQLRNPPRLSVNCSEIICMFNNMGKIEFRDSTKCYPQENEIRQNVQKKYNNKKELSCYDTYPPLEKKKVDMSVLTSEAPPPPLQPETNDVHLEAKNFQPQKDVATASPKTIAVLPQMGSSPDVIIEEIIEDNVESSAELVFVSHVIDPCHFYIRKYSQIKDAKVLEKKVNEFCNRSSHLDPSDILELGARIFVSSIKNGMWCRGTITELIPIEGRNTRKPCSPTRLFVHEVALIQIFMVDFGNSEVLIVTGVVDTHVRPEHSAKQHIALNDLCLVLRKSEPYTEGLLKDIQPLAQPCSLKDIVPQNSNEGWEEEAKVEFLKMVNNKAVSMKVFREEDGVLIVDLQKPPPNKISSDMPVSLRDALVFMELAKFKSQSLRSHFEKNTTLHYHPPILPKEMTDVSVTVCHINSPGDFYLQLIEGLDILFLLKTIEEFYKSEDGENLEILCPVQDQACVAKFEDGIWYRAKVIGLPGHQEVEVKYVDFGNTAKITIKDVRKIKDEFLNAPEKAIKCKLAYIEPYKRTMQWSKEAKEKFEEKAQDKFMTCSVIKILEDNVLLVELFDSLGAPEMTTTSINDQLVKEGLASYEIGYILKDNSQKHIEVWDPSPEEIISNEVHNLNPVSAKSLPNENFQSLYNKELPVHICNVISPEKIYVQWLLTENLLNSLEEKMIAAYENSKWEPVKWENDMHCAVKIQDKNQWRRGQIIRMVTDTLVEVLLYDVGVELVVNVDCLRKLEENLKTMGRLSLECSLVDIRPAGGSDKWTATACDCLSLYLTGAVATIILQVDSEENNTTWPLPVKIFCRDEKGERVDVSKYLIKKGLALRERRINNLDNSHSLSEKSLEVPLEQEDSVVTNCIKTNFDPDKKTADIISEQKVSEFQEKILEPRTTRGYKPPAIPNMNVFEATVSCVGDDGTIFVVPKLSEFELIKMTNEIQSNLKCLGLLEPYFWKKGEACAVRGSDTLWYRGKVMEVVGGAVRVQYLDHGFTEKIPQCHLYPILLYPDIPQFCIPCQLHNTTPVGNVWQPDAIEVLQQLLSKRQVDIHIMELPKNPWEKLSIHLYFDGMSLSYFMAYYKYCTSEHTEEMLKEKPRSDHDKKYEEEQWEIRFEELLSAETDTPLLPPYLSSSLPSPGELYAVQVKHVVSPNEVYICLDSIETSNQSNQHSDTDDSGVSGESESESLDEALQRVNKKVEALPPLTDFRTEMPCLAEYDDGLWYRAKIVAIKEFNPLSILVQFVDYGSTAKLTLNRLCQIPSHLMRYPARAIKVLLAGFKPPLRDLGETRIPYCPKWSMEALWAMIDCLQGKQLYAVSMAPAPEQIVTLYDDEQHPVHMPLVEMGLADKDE
inactive: [1] -0.241 | [4] 0.129 | [5] 0.451
active: [2] 1

RHOU (UniProt Q7L0Q8)
inactive: [3] 0.065 | [4] -0.1 | [5] -0.015

RALGAPB isoform 3 (UniProt Q86X10)
inactive: [1] 0.107 | [2] 0.05 | [4] 0.189 | [5] 0.153

SEMA4G isoform 2 (UniProt Q9NTN9)
Sequence of UniProt Q9NTN9 (Q9NTN9 whole entry, looked up): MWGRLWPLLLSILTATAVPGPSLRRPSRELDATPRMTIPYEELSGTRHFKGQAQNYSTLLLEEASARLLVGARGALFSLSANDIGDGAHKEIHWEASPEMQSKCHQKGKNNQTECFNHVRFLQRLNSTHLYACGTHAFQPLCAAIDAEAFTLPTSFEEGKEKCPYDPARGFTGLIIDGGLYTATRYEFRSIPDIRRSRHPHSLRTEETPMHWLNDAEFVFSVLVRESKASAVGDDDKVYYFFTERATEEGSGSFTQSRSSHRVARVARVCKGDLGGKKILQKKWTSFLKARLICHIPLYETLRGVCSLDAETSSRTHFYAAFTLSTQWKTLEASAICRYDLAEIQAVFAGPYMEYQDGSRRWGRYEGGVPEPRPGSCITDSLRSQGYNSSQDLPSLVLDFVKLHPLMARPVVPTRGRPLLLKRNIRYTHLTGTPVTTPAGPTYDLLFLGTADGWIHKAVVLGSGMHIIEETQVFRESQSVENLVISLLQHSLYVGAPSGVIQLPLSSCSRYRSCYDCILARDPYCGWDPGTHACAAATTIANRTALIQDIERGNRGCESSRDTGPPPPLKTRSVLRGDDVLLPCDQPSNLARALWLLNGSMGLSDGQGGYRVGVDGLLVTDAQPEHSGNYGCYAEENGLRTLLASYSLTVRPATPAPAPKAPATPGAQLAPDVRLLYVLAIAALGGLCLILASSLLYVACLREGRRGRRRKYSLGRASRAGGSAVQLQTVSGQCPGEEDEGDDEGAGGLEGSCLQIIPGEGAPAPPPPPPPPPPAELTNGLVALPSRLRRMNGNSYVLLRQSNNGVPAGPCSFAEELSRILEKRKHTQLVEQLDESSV
inactive: [3] 0.105 | [4] 0.021 | [5] 0.066

SCNM1 (UniProt Q9BWG6)
inactive: [4] -0.332 | [5] 0.014

RNPC3 (UniProt Q96LT9)
inactive: [4] -0.029 | [5] -0.034

S100A6 (UniProt P06703)
inactive: [3] -0.084 | [4] -0.1 | [5] 0.104

RXRA (UniProt P19793)
inactive: [4] 0.167 | [5] -0.149
